# In paper PMC5869772, “Quantitative profiling of BATF family proteins/JUNB/IRF hetero-trimers using Spec-seq”:
# Tests used:
# Experiment in all cases: Spec-seq (EMSA and sequencing of bound and unbound bands); 100 nM BATFx-JUNB, 1 uM dsDNA library, 50 mM K acetate, 20 mM Tris-acetate, 10 mM Mg acetate, 100 ug/ml BSA, pH 7.9, 10% glycerol, 30 min on ice; native 9% PAGE at 4 C; low values mean tight binding
# Conditions in all cases: protein: recombinant;recombinant; tags: N-terminal mCherry-TEV, cleaved off;C-terminal 6His; copies: 1;1; dsDNA, one strand shown
# BATF;JUNB = target: T1, BATF;JUNB (human;human, UniProt Q16520;P17275 1-125;148-347, |)
# T1 sequence 1: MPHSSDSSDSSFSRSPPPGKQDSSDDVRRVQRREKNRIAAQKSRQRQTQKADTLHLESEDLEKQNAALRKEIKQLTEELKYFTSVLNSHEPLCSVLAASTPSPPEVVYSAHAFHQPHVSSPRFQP
# T1 sequence 2: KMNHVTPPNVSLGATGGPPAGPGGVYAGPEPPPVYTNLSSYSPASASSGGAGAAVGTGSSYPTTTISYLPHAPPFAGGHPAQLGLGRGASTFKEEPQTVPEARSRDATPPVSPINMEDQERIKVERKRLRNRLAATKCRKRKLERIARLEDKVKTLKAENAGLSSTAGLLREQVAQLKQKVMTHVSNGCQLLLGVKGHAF
# In short: (§1)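 The protein, at 100 nM, was incubated with 1 μM double-stranded degenerate DNA library for 30 min on ice in NEB Cutsmart buffer with 10% glycerol, then resolved by native 9% PAGE at 4 °C. Excised bound and unbound bands were PCR-barcoded and Illumina-sequenced, and each sequence's relative binding energy in kT is −ln of its bound/unbound read-count ratio.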
# BATF2 (bZIP);JUNB = target: T2, BATF2 (bZIP);JUNB (human;human, UniProt Q8N1L9;P17275 1-142;148-347, |)
# T2 sequence 1: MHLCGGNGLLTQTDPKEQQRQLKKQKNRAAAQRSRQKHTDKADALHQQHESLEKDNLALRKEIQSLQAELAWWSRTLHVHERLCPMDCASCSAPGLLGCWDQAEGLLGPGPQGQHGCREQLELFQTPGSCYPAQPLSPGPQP
# T2 sequence 2: T1 sequence 2
# In short: as §1
# BATF3;JUNB = target: T3, BATF3;JUNB (human;human, UniProt Q9NR55;P17275 1-127;148-347, |)
# T3 sequence 1: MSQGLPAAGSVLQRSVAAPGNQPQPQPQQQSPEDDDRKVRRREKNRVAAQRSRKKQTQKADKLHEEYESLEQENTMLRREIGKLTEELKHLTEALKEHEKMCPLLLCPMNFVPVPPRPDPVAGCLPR
# T3 sequence 2: T1 sequence 2
# In short: as §1
Sequence,binding signal (BATF;JUNB) [kT],binding signal (BATF2 (bZIP);JUNB) [kT],binding signal (BATF3;JUNB) [kT]
GATAGTCTCATTTTCACCCCGTGAAATGAGTCGGTTGTTCCATTACAGTATCTGT,0.0858,1.07,0.619
GATAGTCTCATTTTCACCCCGTGAAATGAGTAAGTTGTTCCATTACAGTATCTGT,-0.362,0.572,0.139
GATAGTCTCATTTTCACCCCGTGAAATGACACACTTGTTCCATTACAGTATCTGT,-0.0204,0.55,0.362
GATAGTCTCATTTTCACCCCGTGAAATGAGTCCCTTGTTCCATTACAGTATCTGT,0.424,1.38,1.03
GATAGTCTCATTTTCACCCCGTGAAATGACTCTTTTGTTCCATTACAGTATCTGT,0.109,0.673,0.524
GATAGTCTCATTTTCACCCCGTGAAATGACGCATTTGTTCCATTACAGTATCTGT,-0.475,0.109,-0.479
GATAGTCTCATTTTCACCCCGTGAAATGAGTCCTTTGTTCCATTACAGTATCTGT,0.17,1.09,0.708
GATAGTCTCATTTTCACCCCGTGAAATGAGTCCATTGTTCCATTACAGTATCTGT,0.0398,1.1,0.51
GATAGTCTCATTTTCACCCCGTGAAATGACGTCTTTGTTCCATTACAGTATCTGT,-0.0562,0.447,-0.318
GATAGTCTCATTTTCACCCCGTGAAATAGAGTCATTGTTCCATTACAGTATCTGT,-0.357,0.163,-0.29
GATAGTCTCATTTTCACCCCGTGAAAAGACTCATTTGTTCCATTACAGTATCTGT,0.016,0.734,0.446
GATAGTCTCATTTTCACCCCGTGAAAGTAAGTCATTGTTCCATTACAGTATCTGT,-0.0818,0.203,-0.041
GATAGTCTCATTTTCACCCCGTGAAATTGGGTCATTGTTCCATTACAGTATCTGT,0.183,0.516,-0.0123
GATAGTCTCATTTTCACCCCGTGAAATGACTCGATTGTTCCATTACAGTATCTGT,-0.328,0.519,0.109
GATAGTCTCATTTTCACCCCGTGAAATCGAGTCATTGTTCCATTACAGTATCTGT,-0.54,0.0512,-0.401
GATAGTCTCATTTTCACCCCGTGAAATGACTTACTTGTTCCATTACAGTATCTGT,0.0298,0.563,0.342
GATAGTCTCATTTTCACCCCGTGAAATGACTCTGTTGTTCCATTACAGTATCTGT,-0.0517,0.667,0.481
GATAGTCTCATTTTCACCCCGTGAAACGAGTCATTTGTTCCATTACAGTATCTGT,-0.477,0.283,-0.111
GATAGTCTCATTTTCACCCCGTGAAATGACTCAATTGTTCCATTACAGTATCTGT,-0.531,-0.145,-0.634
GATAGTCTCATTTTCACCCCGTGAAATGACACAGTTGTTCCATTACAGTATCTGT,0.189,0.717,0.492
GATAGTCTCATTTTCACCCCGTGAAATGAGACACTTGTTCCATTACAGTATCTGT,0.71,1.71,1.3
GATAGTCTCATTTTCACCCCGTGAAATGACCCAATTGTTCCATTACAGTATCTGT,0.427,0.768,0.601
GATAGTCTCATTTTCACCCCGTGAAATGACGTGATTGTTCCATTACAGTATCTGT,-0.588,-0.181,-1.06

Sequence,binding signal (BATF;JUNB) [kT],binding signal (BATF2 (bZIP);JUNB) [kT],binding signal (BATF3;JUNB) [kT]
GATAGTCTCATTTTCACCCCGTGAAATTTAGTCATTGTTCCATTACAGTATCTGT,-0.725,-0.038,-0.503
GATAGTCTCATTTTCACCCCGTGAAACTGTGTCATTGTTCCATTACAGTATCTGT,-0.318,0.116,-0.22
GATAGTCTCATTTTCACCCCGTGAAATCACGTCATTGTTCCATTACAGTATCTGT,-0.743,-0.494,-1.33
GATAGTCTCATTTTCACCCCGTGAAATGAGGCACTTGTTCCATTACAGTATCTGT,0.813,1.32,1.29
GATAGTCTCATTTTCACCCCGTGAAATGACTCGGTTGTTCCATTACAGTATCTGT,-0.246,0.589,0.398
GATAGTCTCATTTTCACCCCGTGAAATGACGTCATTGTTCCATTACAGTATCTGT,-1.05,-1.32,-1.75
GATAGTCTCATTTTCACCCCGTGAAAATGAGTCATTGTTCCATTACAGTATCTGT,-1.25,-1.01,-1.35
GATAGTCTCATTTTCACCCCGTGAAAATTAGTCATTGTTCCATTACAGTATCTGT,-1.07,-0.658,-1.24
GATAGTCTCATTTTCACCCCGTGAAATTAGTCATTTGTTCCATTACAGTATCTGT,-0.885,-0.599,-1.19
GATAGTCTCATTTTCACCCCGTGAAATGAGTGACTTGTTCCATTACAGTATCTGT,0.0645,0.827,0.384
GATAGTCTCATTTTCACCCCGTGAAAATAAGTCATTGTTCCATTACAGTATCTGT,-0.448,-0.0249,-0.395
GATAGTCTCATTTTCACCCCGTGAAACTTAGTCATTGTTCCATTACAGTATCTGT,-0.834,-0.172,-0.762
GATAGTCTCATTTTCACCCCGTGAAAGGACTCATTTGTTCCATTACAGTATCTGT,0.219,0.9,0.665
GATAGTCTCATTTTCACCCCGTGAAATGACATCATTGTTCCATTACAGTATCTGT,-0.531,-0.296,-1.1
GATAGTCTCATTTTCACCCCGTGAAATAAGTCATTTGTTCCATTACAGTATCTGT,-0.248,0.152,-0.202
GATAGTCTCATTTTCACCCCGTGAAATGACTCCTTTGTTCCATTACAGTATCTGT,0.0649,0.734,0.584
GATAGTCTCATTTTCACCCCGTGAAATGAGGTCATTGTTCCATTACAGTATCTGT,-0.348,0.096,-1.09
GATAGTCTCATTTTCACCCCGTGAAATGAGTAAATTGTTCCATTACAGTATCTGT,-0.0981,0.684,0.363
GATAGTCTCATTTTCACCCCGTGAAACTGGGTCATTGTTCCATTACAGTATCTGT,0.364,0.724,0.562
GATAGTCTCATTTTCACCCCGTGAAATGCCTCATTTGTTCCATTACAGTATCTGT,0.532,1.18,1.01
GATAGTCTCATTTTCACCCCGTGAAAATGTGTCATTGTTCCATTACAGTATCTGT,-0.713,-0.258,-0.757
GATAGTCTCATTTTCACCCCGTGAAATGACTCCCTTGTTCCATTACAGTATCTGT,0.214,0.862,0.785
GATAGTCTCATTTTCACCCCGTGAAACGACGTCATTGTTCCATTACAGTATCTGT,-0.501,-0.195,-1.03

Sequence,binding signal (BATF;JUNB) [kT],binding signal (BATF2 (bZIP);JUNB) [kT],binding signal (BATF3;JUNB) [kT]
GATAGTCTCATTTTCACCCCGTGAAAAAGAGTCATTGTTCCATTACAGTATCTGT,-0.185,0.233,0.0775
GATAGTCTCATTTTCACCCCGTGAAAGTGAGTCATTGTTCCATTACAGTATCTGT,-1.22,-0.978,-1.65
GATAGTCTCATTTTCACCCCGTGAAACTAAGTCATTGTTCCATTACAGTATCTGT,-0.15,0.261,-0.118
GATAGTCTCATTTTCACCCCGTGAAATGAGTCGATTGTTCCATTACAGTATCTGT,-0.215,1.01,0.391
GATAGTCTCATTTTCACCCCGTGAAACAGAGTCATTGTTCCATTACAGTATCTGT,-0.149,0.309,-0.0855
GATAGTCTCATTTTCACCCCGTGAAATGACTTATTTGTTCCATTACAGTATCTGT,-0.08,0.489,0.185
GATAGTCTCATTTTCACCCCGTGAAAGGAGTCATTTGTTCCATTACAGTATCTGT,-0.0687,0.569,0.243
GATAGTCTCATTTTCACCCCGTGAAAGTTAGTCATTGTTCCATTACAGTATCTGT,-0.763,-0.0778,-0.656
GATAGTCTCATTTTCACCCCGTGAAATGAGGCAGTTGTTCCATTACAGTATCTGT,0.781,1.36,1.27
GATAGTCTCATTTTCACCCCGTGAAATGAGCCAGTTGTTCCATTACAGTATCTGT,0.487,1.33,1.1
GATAGTCTCATTTTCACCCCGTGAAATGACTTAGTTGTTCCATTACAGTATCTGT,0.0125,0.47,0.28
GATAGTCTCATTTTCACCCCGTGAAATGACGCAGTTGTTCCATTACAGTATCTGT,-0.301,0.363,-0.216
GATAGTCTCATTTTCACCCCGTGAAACCGAGTCATTGTTCCATTACAGTATCTGT,-0.617,0.173,-0.192
GATAGTCTCATTTTCACCCCGTGAAATGAGTCGCTTGTTCCATTACAGTATCTGT,0.025,1.18,0.711
GATAGTCTCATTTTCACCCCGTGAAATGACCCACTTGTTCCATTACAGTATCTGT,0.593,1.04,0.927
GATAGTCTCATTTTCACCCCGTGAAATGACTGATTTGTTCCATTACAGTATCTGT,-0.224,0.321,0.106
GATAGTCTCATTTTCACCCCGTGAAATGCGTCATTTGTTCCATTACAGTATCTGT,-0.941,-0.434,-1.03
GATAGTCTCATTTTCACCCCGTGAAATGACGACATTGTTCCATTACAGTATCTGT,-0.298,0.288,-0.606
GATAGTCTCATTTTCACCCCGTGAAATGAGTCCGTTGTTCCATTACAGTATCTGT,0.231,1.26,1.04
GATAGTCTCATTTTCACCCCGTGAAATTCAGTCATTGTTCCATTACAGTATCTGT,-0.317,0.285,-0.0636
GATAGTCTCATTTTCACCCCGTGAAATTGAGTCATTGTTCCATTACAGTATCTGT,-0.981,-0.804,-1.45
